Experimental data as given in PubChem BioAssay.

Each compound was assayed against Albumin (Bos taurus) (UniProt P02769) (assay: bovine serum albumin binders on microarray, profiling panel, artefact control for SMM control protein annotation, biochemical, small-molecule microarray, Alexa647 label, 635/667 nm fluorescence (AID 1118;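 further: score merges 667 nm emission intensity and signal-to-noise per printed compound spot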)). Conditions: BSA-A647 binding, fluorescence 635 nm, higher = more signal.
Chain of Albumin (Bos taurus) (P02769 whole entry, looked up): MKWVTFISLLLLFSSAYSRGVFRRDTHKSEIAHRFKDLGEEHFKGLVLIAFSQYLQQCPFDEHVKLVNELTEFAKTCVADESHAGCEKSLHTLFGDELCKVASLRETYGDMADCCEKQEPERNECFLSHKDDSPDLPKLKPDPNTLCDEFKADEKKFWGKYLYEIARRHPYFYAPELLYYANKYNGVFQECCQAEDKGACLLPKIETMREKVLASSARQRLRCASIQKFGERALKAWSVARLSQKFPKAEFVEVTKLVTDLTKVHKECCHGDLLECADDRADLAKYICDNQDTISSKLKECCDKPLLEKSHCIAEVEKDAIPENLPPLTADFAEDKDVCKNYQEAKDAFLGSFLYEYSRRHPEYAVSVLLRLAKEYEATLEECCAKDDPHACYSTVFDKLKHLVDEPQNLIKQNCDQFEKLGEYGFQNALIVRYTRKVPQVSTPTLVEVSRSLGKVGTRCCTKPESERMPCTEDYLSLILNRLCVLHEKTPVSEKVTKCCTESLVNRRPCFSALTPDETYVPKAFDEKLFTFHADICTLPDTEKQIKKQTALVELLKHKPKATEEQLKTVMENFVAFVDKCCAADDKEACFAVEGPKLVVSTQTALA

| SMILES | composite z-score |
| --- | --- |
| CCOC(=O)C[C@H]1[C@H](OC(=O)c2ccccc2-c2ccccc2)[C@@H](NC(=O)c2ccc(-c3ccccc3)cc2)c2cc(OCCCO)ccc2N1C(=O)c1ccc2ccccc2n1 | 0.275 |
| C=CCC(OC(C)=O)[C@@H]1[C@@H](N(Cc2ccc(-c3ccccc3)cc2)C(=O)Cc2ccc(F)cc2)c2cc(OCCCO)ccc2N1C(=O)Cc1ccc(OC)cc1 (stereo partly specified) | -0.0495 |
| O=C(NCC(F)(F)F)[C@@H]1c2ccccc2C(=O)N(Cc2ccc(OC(F)(F)F)cc2)[C@H]1c1ccc(CO)cc1 | 0.0667 |
| COC(=O)CCCCCCC(=O)Nc1ccc(NC(=O)CCCC[P+](c2ccccc2)(c2ccccc2)c2ccccc2)cc1 | -0.637 |
| CCCCCCc1nc(C2CC2)cc2c1[Si](C(C)C)(C(C)C)OC2 | -0.858 |
| O=C1O[C@H](c2ccccc2)[C@H](c2ccccc2)N2[C@H]1[C@@H](C(=O)Nc1nc3ccccc3s1)[C@]1(C(=O)Nc3ccccc31)[C@H]2c1ccc(OCCO)cc1 | 0.471 |
| C=C(/C(=C/C[C@H](OC(=O)c1ccncc1)c1ccc(CO)o1)c1cc(C(=O)OC)ccc1OC)C(C)C | 0.0703 |
| CN(C)C(=O)[C@@]1(CCS(=O)(=O)c2ccccc2)N=C(c2ccc(OCCCO)cc2)O[C@H]1c1ccccc1 | 1.02 |
| O=C1OCCC/C=C\[C@H]2OC34C=CCN(CCN5CCOCC5)C(=O)[C@H]3N(CCCCCCO)C(=O)[C@@H]4C12 (stereo partly specified) | 0.719 |
| O=C1C2C=CC(C(O)c3ccc(Br)cc3)N(Nc3ccccc3F)C2C(=O)N1c1ccccc1 (stereo unspecified) | 0.826 |
| CCCCC(=C=CC[C@@H](O)c1ccccc1OCCO)C[C@@H](O)COCc1ccccc1 | 0.338 |
